Legend:
Assay in all cases: DAPPL (digital affinity profiling via proximity ligation, sequencing); 10 mM Tris-HCl pH 7.5, 50 mM NaCl, 1 mM DTT, 4% glycerol, room temperature, 30 min; GST-TFs on glutathione beads, 16-mer random dsDNA library, 0.1% formaldehyde crosslink after washing; high values mean tight binding
FLI1 = biological target: T1, FLI1 (Homo sapiens, UniProt Q01543 1-452); conditions: protein: recombinant; tags: N-terminal GST; dsDNA, one strand shown
T1 sequence: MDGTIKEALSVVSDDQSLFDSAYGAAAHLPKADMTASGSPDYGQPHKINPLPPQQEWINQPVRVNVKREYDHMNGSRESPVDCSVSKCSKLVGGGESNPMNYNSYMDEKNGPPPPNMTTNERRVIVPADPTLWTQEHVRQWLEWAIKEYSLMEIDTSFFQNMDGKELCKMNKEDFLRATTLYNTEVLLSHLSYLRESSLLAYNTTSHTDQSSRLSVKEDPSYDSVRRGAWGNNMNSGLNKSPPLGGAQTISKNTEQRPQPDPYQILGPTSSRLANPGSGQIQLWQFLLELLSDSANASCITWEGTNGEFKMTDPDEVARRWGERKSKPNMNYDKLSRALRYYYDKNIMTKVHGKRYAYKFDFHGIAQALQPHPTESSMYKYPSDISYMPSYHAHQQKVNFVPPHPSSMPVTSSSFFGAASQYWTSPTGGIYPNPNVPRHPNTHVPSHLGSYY
How it was run: (§1)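 Human transcription factors carrying a GST fusion were produced in yeast, bound to glutathione beads, tagged with DNA barcodes and pooled together with a tag-only sample. Each pool was held with 200 nmole of a random double-stranded 16-mer DNA library in Tris/NaCl/DTT/glycerol buffer for 30 min at room temperature, then washed, crosslinked in 0.1% formaldehyde, proximity-ligated with BsaI/T4 ligase (1 h, 37 °C), PCR-amplified and sequenced on an Illumina NextSeq500. Binding signal is the read frequency of each hexamer for a given factor divided by its frequency in the tag-only sample.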

ELK1 = biological target: T2, ELK1 (Homo sapiens, UniProt P19419 1-428); conditions: protein: recombinant; tags: N-terminal GST; dsDNA, one strand shown
T2 sequence: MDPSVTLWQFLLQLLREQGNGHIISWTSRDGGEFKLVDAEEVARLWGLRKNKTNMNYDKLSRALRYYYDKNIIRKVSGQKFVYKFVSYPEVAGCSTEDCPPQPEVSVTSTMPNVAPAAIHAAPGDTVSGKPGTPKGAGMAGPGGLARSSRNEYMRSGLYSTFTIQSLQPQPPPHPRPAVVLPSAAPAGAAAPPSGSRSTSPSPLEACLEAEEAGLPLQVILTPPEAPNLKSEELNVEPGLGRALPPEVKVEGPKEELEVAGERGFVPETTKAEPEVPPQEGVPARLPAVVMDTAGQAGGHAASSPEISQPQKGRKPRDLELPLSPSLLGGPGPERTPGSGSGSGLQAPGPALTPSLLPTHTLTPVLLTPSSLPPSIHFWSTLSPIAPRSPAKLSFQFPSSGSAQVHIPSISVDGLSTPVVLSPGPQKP
How it was run: as §1

GABPA = biological target: T3, GABPA (Homo sapiens, UniProt Q06546 1-454); conditions: protein: recombinant; tags: N-terminal GST; dsDNA, one strand shown
T3 sequence: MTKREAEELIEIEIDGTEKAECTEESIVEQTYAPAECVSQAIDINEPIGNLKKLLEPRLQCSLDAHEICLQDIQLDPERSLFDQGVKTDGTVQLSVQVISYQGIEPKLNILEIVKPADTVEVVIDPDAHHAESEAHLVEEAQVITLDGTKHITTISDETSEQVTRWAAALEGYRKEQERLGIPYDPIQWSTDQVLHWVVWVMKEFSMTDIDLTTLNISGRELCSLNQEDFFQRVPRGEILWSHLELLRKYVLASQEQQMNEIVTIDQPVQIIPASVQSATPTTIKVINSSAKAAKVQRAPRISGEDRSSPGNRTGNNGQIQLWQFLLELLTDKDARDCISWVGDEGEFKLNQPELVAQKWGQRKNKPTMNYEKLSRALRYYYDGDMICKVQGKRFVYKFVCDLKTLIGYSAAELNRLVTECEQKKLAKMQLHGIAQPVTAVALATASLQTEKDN
How it was run: as §1

ERG = biological target: T4, ERG (Homo sapiens, UniProt P11308 1-479); conditions: protein: recombinant; tags: N-terminal GST; dsDNA, one strand shown
T4 sequence: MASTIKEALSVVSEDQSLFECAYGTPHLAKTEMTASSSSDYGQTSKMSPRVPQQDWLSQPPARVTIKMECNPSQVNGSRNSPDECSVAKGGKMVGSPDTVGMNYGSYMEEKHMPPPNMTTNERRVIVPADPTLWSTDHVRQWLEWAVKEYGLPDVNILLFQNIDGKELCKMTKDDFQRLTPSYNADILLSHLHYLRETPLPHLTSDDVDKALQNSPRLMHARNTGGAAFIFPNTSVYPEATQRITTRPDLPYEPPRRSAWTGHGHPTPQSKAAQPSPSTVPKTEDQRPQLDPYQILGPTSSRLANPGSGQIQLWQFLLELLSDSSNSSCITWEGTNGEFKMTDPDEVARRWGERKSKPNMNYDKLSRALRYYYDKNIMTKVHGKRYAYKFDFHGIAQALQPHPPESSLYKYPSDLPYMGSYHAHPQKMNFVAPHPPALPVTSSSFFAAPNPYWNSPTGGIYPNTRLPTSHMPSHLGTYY
How it was run: as §1

ELF1 = ELF1 (Homo sapiens, UniProt P32519 1-619); conditions: protein: recombinant; tags: N-terminal GST; dsDNA, one strand shown
How it was run: as §1

EHF = biological target: T5, EHF (Homo sapiens, UniProt Q9NZC4 1-300); conditions: protein: recombinant; tags: N-terminal GST; dsDNA, one strand shown
T5 sequence: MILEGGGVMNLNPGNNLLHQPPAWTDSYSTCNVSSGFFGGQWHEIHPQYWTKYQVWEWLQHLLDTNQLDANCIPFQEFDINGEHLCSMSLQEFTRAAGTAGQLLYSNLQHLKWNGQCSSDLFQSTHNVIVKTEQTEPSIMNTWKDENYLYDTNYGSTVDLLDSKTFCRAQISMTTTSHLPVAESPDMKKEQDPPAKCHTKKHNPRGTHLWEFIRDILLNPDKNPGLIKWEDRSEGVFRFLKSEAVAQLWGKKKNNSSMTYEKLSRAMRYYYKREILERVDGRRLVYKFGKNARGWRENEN
How it was run: as §1

SPI1 = SPI1 (Homo sapiens, UniProt P17947 1-270); conditions: protein: recombinant; tags: N-terminal GST; dsDNA, one strand shown
How it was run: as §1

SPIB = SPIB (Homo sapiens, UniProt Q01892 1-262); conditions: protein: recombinant; tags: N-terminal GST; dsDNA, one strand shown
How it was run: as §1

ELK3 = biological target: T6, ELK3 (Homo sapiens, UniProt P41970 1-407); conditions: protein: recombinant; tags: N-terminal GST; dsDNA, one strand shown
T6 sequence: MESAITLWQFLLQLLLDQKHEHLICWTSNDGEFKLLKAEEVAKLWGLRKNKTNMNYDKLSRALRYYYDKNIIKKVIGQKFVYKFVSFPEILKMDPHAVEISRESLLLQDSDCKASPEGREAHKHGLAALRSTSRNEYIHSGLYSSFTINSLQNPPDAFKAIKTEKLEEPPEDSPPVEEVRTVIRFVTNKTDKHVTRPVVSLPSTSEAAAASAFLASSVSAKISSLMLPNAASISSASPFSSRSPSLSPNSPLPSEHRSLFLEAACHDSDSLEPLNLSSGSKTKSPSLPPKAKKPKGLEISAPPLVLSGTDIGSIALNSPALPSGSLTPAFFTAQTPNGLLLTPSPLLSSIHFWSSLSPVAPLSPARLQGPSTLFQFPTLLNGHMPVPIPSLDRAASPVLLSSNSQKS
How it was run: as §1

FEV = biological target: T7, FEV (Homo sapiens, UniProt Q99581 1-238); conditions: protein: recombinant; tags: N-terminal GST; dsDNA, one strand shown
T7 sequence: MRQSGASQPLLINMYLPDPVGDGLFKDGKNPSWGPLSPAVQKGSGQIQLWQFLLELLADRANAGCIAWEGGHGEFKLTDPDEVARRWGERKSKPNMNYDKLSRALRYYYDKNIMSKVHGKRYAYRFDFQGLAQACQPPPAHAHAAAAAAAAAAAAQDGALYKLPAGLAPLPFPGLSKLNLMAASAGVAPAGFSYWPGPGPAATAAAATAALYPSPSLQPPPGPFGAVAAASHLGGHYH
How it was run: as §1

ETV5 = ETV5 (Homo sapiens, UniProt P41161 1-510); conditions: protein: recombinant; tags: N-terminal GST; dsDNA, one strand shown
How it was run: as §1

HSF1 = HSF1 (Homo sapiens, UniProt Q00613 1-529); conditions: protein: recombinant; tags: N-terminal GST; chain copies: 3; dsDNA, one strand shown
How it was run: as §1

SPIC = biological target: T8, SPIC (Homo sapiens, UniProt Q8N5J4 1-248); conditions: protein: recombinant; tags: N-terminal GST; dsDNA, one strand shown
T8 sequence: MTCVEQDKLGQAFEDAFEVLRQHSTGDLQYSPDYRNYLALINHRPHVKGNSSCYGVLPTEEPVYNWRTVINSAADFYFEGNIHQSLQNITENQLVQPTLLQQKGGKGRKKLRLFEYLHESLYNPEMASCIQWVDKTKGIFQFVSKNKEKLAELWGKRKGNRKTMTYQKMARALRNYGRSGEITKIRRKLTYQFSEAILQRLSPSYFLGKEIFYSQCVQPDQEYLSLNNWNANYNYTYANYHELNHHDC
How it was run: as §1

ELF4 = ELF4 (Homo sapiens, UniProt Q99607 1-663); conditions: protein: recombinant; tags: N-terminal GST; dsDNA, one strand shown
How it was run: as §1

ELK4 = biological target: T9, ELK4 (Homo sapiens, UniProt P28324-2 1-405); conditions: protein: recombinant; tags: N-terminal GST; dsDNA, one strand shown
T9 sequence: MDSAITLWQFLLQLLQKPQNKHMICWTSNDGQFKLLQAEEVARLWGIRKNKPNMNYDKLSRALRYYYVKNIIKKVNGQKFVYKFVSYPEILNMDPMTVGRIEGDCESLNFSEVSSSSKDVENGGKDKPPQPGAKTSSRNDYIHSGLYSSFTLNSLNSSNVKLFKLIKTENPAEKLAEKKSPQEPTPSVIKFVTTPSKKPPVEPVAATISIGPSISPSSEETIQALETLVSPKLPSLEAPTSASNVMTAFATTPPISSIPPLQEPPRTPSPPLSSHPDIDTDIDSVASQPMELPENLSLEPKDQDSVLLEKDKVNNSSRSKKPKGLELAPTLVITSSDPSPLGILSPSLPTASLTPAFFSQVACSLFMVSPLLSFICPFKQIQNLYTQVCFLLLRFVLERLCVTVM
How it was run: as §1

ETV2 = biological target: T10, ETV2 (Homo sapiens, UniProt O00321 1-342); conditions: protein: recombinant; tags: N-terminal GST; dsDNA, one strand shown
T10 sequence: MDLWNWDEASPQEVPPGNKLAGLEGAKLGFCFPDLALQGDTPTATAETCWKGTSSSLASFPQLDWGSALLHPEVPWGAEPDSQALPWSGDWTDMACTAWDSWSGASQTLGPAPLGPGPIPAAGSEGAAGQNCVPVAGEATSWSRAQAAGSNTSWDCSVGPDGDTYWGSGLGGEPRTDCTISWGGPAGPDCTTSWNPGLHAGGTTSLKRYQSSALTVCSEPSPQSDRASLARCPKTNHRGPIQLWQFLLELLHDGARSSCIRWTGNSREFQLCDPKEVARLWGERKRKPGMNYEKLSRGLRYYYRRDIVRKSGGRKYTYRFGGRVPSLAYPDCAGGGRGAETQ
How it was run: as §1

ELF3 = biological target: T11, ELF3 (Homo sapiens, UniProt P78545 1-371); conditions: protein: recombinant; tags: N-terminal GST; dsDNA, one strand shown
T11 sequence: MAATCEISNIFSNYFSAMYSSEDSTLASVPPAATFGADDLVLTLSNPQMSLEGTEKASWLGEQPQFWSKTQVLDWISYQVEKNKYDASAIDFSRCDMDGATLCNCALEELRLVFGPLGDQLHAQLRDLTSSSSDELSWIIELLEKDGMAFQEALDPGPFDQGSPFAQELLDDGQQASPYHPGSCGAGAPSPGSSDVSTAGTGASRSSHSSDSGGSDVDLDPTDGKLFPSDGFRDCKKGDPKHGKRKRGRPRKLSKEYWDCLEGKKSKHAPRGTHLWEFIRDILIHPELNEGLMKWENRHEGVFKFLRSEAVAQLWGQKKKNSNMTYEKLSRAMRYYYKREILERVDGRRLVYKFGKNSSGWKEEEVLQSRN
How it was run: as §1

CRX = CRX (Homo sapiens, UniProt O43186 1-299); conditions: protein: recombinant; tags: N-terminal GST; dsDNA, one strand shown
How it was run: as §1

ETV1 = ETV1 (Homo sapiens, UniProt P50549 1-477); conditions: protein: recombinant; tags: N-terminal GST; dsDNA, one strand shown
How it was run: as §1

HSF1, sequence (Q00613 whole entry): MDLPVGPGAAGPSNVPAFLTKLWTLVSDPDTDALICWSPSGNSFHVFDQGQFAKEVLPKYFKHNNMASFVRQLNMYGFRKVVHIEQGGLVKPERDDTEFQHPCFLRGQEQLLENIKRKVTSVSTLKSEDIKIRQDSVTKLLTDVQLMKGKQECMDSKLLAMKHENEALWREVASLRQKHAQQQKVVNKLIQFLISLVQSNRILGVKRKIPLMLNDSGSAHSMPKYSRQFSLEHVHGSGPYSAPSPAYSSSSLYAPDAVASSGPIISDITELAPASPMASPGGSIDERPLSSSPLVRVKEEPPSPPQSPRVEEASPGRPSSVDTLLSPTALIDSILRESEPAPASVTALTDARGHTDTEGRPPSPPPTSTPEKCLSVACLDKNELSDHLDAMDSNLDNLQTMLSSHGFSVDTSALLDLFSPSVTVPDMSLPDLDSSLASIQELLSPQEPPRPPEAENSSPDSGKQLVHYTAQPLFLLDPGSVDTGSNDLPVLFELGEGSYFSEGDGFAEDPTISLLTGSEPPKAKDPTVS
CRX, sequence (O43186 whole entry): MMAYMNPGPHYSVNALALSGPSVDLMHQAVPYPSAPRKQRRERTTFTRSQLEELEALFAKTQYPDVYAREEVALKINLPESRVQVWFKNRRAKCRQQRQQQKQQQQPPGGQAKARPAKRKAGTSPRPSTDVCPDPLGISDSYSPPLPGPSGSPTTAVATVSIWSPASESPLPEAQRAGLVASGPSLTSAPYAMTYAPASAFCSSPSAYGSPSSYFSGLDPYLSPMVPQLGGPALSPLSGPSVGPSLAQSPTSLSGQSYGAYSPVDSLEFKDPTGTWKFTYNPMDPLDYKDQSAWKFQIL
ETV5, sequence (P41161 whole entry): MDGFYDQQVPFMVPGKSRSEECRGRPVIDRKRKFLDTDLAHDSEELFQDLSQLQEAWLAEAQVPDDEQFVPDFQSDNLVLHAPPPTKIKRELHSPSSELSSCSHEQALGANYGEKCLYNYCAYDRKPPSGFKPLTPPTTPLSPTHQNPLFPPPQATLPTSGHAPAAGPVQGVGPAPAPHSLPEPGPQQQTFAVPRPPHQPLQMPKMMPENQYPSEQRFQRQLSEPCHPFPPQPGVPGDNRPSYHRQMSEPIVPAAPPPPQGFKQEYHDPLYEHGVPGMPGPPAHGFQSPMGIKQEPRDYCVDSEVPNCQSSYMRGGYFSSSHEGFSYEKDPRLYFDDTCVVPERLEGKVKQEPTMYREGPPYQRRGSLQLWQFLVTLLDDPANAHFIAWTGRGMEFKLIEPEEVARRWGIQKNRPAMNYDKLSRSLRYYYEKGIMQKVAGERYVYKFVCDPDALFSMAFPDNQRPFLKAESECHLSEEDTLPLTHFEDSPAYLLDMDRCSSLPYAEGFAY
ETV1, sequence (P50549 whole entry): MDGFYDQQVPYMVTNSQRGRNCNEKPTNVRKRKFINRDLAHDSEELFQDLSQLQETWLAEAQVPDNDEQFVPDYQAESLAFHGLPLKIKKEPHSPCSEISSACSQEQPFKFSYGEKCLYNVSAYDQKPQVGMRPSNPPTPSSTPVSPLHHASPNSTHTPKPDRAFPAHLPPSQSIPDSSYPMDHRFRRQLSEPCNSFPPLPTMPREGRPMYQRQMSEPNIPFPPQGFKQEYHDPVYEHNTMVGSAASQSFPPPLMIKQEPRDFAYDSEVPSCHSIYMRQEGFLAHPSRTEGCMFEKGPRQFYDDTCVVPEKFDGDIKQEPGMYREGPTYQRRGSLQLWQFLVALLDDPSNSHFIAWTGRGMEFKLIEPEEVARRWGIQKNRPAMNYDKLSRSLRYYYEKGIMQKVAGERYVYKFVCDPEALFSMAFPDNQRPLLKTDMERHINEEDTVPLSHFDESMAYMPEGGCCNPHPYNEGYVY
SPIB, sequence (Q01892 whole entry): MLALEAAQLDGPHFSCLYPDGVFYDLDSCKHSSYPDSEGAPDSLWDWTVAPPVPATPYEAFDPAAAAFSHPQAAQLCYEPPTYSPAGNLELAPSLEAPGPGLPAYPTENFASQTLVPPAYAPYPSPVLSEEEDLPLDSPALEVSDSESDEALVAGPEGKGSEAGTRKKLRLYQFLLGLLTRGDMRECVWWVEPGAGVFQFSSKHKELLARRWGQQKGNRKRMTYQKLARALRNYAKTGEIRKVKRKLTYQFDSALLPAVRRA
ELF4, sequence (Q99607 whole entry): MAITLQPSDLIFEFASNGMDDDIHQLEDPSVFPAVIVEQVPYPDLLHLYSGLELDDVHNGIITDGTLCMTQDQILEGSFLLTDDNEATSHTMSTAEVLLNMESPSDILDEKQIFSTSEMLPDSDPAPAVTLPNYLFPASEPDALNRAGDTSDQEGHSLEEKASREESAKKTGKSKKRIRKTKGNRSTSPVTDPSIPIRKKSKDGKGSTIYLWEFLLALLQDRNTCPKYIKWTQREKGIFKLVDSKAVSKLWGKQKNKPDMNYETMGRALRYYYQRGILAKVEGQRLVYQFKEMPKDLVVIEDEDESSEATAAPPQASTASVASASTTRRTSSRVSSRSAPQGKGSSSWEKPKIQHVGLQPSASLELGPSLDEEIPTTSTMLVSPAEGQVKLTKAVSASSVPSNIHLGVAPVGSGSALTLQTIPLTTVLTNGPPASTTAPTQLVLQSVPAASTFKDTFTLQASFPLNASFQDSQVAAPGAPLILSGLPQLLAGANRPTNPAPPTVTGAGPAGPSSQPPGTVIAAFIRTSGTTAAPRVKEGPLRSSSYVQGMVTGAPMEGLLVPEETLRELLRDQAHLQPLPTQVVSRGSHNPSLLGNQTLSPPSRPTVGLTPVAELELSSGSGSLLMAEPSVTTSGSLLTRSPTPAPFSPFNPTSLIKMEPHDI
ELF1, sequence (P32519 whole entry): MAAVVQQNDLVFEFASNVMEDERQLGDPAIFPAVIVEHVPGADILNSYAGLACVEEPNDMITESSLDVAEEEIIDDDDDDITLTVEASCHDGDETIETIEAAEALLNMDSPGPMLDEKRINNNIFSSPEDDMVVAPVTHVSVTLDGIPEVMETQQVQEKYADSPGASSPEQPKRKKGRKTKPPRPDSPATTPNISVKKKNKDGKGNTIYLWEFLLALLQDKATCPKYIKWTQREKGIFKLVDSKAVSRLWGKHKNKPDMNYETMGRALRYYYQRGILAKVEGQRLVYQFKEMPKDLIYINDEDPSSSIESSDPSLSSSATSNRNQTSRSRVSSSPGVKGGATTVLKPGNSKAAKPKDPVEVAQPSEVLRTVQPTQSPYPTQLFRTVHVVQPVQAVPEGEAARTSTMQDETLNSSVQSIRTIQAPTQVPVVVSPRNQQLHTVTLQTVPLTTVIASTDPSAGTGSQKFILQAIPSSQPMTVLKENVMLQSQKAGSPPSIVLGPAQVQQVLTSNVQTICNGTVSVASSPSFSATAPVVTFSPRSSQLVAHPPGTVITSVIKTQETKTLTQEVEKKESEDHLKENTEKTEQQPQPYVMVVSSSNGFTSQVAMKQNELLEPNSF

ATATCT
binding signal (FLI1): 1.25 fold enrichment (6-mer frequency, TF over GST control) | binding signal (ELK1): 1.19 fold enrichment (6-mer frequency, TF over GST control) | binding signal (GABPA): 1.26 fold enrichment (6-mer frequency, TF over GST control) | binding signal (ERG): 1.21 fold enrichment (6-mer frequency, TF over GST control) | binding signal (ELF1): 1.21 fold enrichment (6-mer frequency, TF over GST control) | binding signal (EHF): 1.17 fold enrichment (6-mer frequency, TF over GST control) | binding signal (SPI1): 1.16 fold enrichment (6-mer frequency, TF over GST control) | binding signal (SPIB): 1.21 fold enrichment (6-mer frequency, TF over GST control) | binding signal (ELK3): 1.15 fold enrichment (6-mer frequency, TF over GST control) | binding signal (FEV): 1.15 fold enrichment (6-mer frequency, TF over GST control) | binding signal (ETV5): 1.1 fold enrichment (6-mer frequency, TF over GST control) | binding signal (HSF1): 1.26 fold enrichment (6-mer frequency, TF over GST control) | binding signal (SPIC): 1.1 fold enrichment (6-mer frequency, TF over GST control) | binding signal (ELF4): 1.17 fold enrichment (6-mer frequency, TF over GST control) | binding signal (ELK4): 1.2 fold enrichment (6-mer frequency, TF over GST control) | binding signal (ETV2): 1.3 fold enrichment (6-mer frequency, TF over GST control) | binding signal (ELF3): 1.21 fold enrichment (6-mer frequency, TF over GST control) | binding signal (CRX): 1.39 fold enrichment (6-mer frequency, TF over GST control) | binding signal (ETV1): 1.16 fold enrichment (6-mer frequency, TF over GST control)

Source: publication PMC7862700, “An all-to-all approach to the identification of sequence-specific readers for epigenetic DNA modifications on cytosine”
